# High-throughput results from PubChem BioAssay.
# An excerpt weighted towards active compounds, which were near 5.8% of everything screened.
# PINK1 expr mod = PINK1 expression modulation; AID 624263; PINK1 immunofluorescence, high-content cytometry, 24 h; 410,000 compounds, 0.2% hits; Potency, µM (titrated, usually from 76.6 µM), for inactives: top-dose activation (PINK1 increase), usual class: activators; active = well fitted activation curve with a large enough effect; inconclusive = small, poorly fitted or top-dose-only effect; cell line not stated here; also: % of control where 0% means no effect; nearly all actives have a fitted effect of over 65% in size
#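 Fluorescence from anti-PINK1 antibody, together with nuclear and cell stains, was scanned on a laser-scanning cytometer. Before staining, stable-line cells were incubated 24 hours with compounds at 5 concentrations; primary antibody 12 h at 10 degrees C.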
# KB-V1 cytotox = KB-V1 MDR subline cytotoxicity. KB-V1 MDR cells viability, CellTiter-Glo, 72 h. AID 1347076. 400,000 compounds, 3.4% hits. Potency, µM (series often up to 46.1 µM), hits mostly cytotoxic; also: % is scaled to controls: 0 for no effect and ±100 for the full control effect; nearly all actives have a fitted effect of over 60% in size
#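 KB-V1 MDR subline cells in DMEM (phenol-red free, 10% FBS) exposed to compounds in qHTS concentration series for 72 h at 37 degrees C. Viability read by CellTiter-Glo luminescence; concentration-effect curves fitted after normalization and correction.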
# MCF10A rerep = DNA re-replication induction in MCF 10a cells. 350,000 compounds, 2.9% hits. MCF 10A DNA re-replication, Hoechst nuclear intensity, 48 h. Potency, µM (top dose mostly 46.1 µM), inactives show at the top dose activity, positive = re-replication, usual class: activators; also: % of control where 0% means no effect; nearly all actives have a fitted effect of over 50% in size
# ALOX12 inh = inhibitors of human 12S-lipoxygenase ALOX12. P18054. purified 12hLO, xylenol orange hydroperoxide absorbance. Potency, µM (titrated, usually from 108 µM), without a hit: at the highest dose activity change, negative = inhibition, usual class: inhibitors. 580,000 compounds, 1.1% hits. AID 1671190; also: % is scaled to controls: 0 for no effect and ±100 for the full control effect
# Target sequence (P18054 whole entry, looked up): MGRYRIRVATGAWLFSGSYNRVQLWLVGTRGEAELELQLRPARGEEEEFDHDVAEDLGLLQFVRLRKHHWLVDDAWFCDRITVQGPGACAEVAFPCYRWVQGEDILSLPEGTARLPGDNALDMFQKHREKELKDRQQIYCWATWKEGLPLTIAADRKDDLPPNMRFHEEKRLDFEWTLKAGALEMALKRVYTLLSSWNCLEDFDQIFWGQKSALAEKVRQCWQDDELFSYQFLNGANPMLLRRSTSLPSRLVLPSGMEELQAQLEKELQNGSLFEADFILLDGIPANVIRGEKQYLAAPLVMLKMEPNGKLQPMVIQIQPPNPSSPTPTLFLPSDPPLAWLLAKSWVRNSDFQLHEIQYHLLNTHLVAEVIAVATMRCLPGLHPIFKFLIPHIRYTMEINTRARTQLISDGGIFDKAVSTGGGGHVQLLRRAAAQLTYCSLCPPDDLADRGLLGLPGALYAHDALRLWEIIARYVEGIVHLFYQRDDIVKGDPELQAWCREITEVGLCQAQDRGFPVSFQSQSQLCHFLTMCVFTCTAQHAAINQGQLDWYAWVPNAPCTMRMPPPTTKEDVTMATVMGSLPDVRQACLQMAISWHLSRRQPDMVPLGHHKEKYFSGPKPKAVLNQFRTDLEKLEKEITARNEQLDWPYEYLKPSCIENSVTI
#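 Purified human 12hLO (150 nM final) in 25 mM Hepes, 0.01% Triton X-100, pH 7.0 was preincubated 15 min at room temperature with compound. Then 40 uM arachidonic acid was added, 30 min. Hydroperoxide was read by Fe-XO absorbance ratio 573/405 nm.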
# KB-3-1 cytotox = KB-3-1 parental cell cytotoxicity | KB-3-1 viability, CellTiter-Glo ATP luminescence, 72 h | Potency, µM (series often up to 46.1 µM), actives largely listed as cytotoxic | 400,000 compounds, 1.4% hits; also: % is scaled to controls: 0 for no effect and ±100 for the full control effect; nearly all actives have a fitted effect of over 60% in size
#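 Parental KB-3-1 adenocarcinoma cells in phenol-red-free DMEM with 10% FBS were pin-treated with compounds at several concentrations, incubated 72 h at 37 °C, and viability read by CellTiter-Glo luminescence; concentration-effect curves were fitted after normalization.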
# SW480 rerep = DNA re-replication induction in SW480 cells; SW480 DNA re-replication, Hoechst DNA content imaging, 48 h; 340,000 compounds, 1.8% hits; Potency, µM (highest dose often 46.1 µM), inactives show at the top dose re-replication activation, usual class: activators; AID 624297; also: % of control where 0% means no effect; nearly all actives have a fitted effect of over 55% in size
#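 Image-based read-out: total Hoechst fluorescence of nuclei (405 nm excitation, 500-530 nm emission), with hits raising the fraction of high-intensity nuclei. SW480 colon cells incubated 48 hr with compounds at 37 C.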
# * = called active by the depositor; i = inactive; u = inconclusive; x = no result shown; [ ] = remark or other dose. Unless noted, calls follow the shape of the dose curve; as a rule, active = well fitted curve in the direction sought with a large enough effect; inconclusive = small, poorly fitted or top-dose-only effect, or another doubt; inactive = no such curve, though single readings can be large; an effect the other way counts as inactive or inconclusive. Potency is read from the fitted curve at half-maximal effect.
SMILES,PINK1 expr mod,KB-V1 cytotox,MCF10A rerep,ALOX12 inh,KB-3-1 cytotox,SW480 rerep
C=CCn1c(SCc2nc3sc4c(c3c(=O)[nH]2)CCCC4)nc2ccccc2c1=O,u,2.1µM*,10µM*,u,i,-1%
CC1CCN(CC(CS(=O)(=O)c2ccc([N+](=O)[O-])cc2)N2CCC(C)CC2)CC1 (stereo unspecified),-1%,u,1.8µM*,-23%,5.2µM*,2.9µM*
Nc1nc(-c2ccc3c(c2)CCO3)cs1,-1%,i,-2%,-26%,i,-5%
Cc1ccc(S(=O)(=O)c2c(N)n(/N=C/c3ccco3)c3nc4ccccc4nc23)cc1,1%,i,u,u,i,-7%
COc1ccc(OC)c(NC(=O)Nc2nnc(N(C)C3CCCCC3)s2)c1,x,x,x,55%,x,x
O=C(Nc1ccc(Cl)c([N+](=O)[O-])c1)c1ccc(NCCCN2CCOCC2)c([N+](=O)[O-])c1,4%[38.3 µM],4.6µM*,u,-2%,i,2.9µM*
CCc1cc(C(c2ccncc2)N2CCN(C)CC2)c(NC(=O)c2ccccc2)s1 (stereo unspecified),-1%,21µM*,-34%,-20%,i,-693%
CC(C)(C)NC(=S)Nc1ccc(Br)cc1,3%,i,16%,-8%,i,1%
COCC1CN(S(=O)(=O)c2ccc(F)c(C)c2)CC12CCNCC2 (stereo unspecified),x,x,x,1%,x,x
COc1ccc(C2c3ccc4ccccc4c3Oc3ncn(CCCO)c(=N)c32)cc1 (stereo unspecified),-2%,i,u,u,i,u
CN(Cc1c(C(=O)N/N=C/c2ccccc2O)nnn1-c1nonc1N)C1CCCCC1,2%,u,x,6%,18µM*,x
Cc1cccc(N2CCN(C(=O)C3CCN(S(=O)(=O)c4ccc5c(c4)oc(=O)n5C)CC3)CC2)c1C,3%,i,x,-4%,i,x
Cc1nc(Nc2ccc(Cl)cc2Cl)sc1C(=O)Nc1ccccc1,u,u,-6%,-20%,i,3%
Cc1cccc(C)c1OCc1cc(C(=O)N2CCCC(C(=O)c3nccn3C)C2)no1 (stereo unspecified),x,x,x,-26%,x,x
COc1ccc(S(=O)(=O)N2CCC(C(=O)NC(c3nc4ccccc4[nH]3)C(C)C)CC2)cc1 (stereo unspecified),8%,i,u,5%,i,9%
COc1ccc(NC(=O)C2(C)CCN2Cc2cccc(OC)c2OC)cc1OC (stereo unspecified),0%,8.2µM*,x,3%,u,x
COc1cc2c(C#N)c(N3CCCCC3)nc(N)c2c(N)n1,-2%,8.2µM*,u,18%,u,-3%
O=C(NCC(=O)N1CCCCC1)C1CCCN(S(=O)(=O)c2ccc(Cl)cc2)C1 (stereo unspecified),x,x,x,-1%,x,x
CN(C)S(=O)(=O)c1ccc(C(=O)Nc2nc(-c3ccccc3)c(C(=O)c3ccccc3)s2)cc1,1%,16µM*,19%,-3%,i,-1%
Cc1ccccc1CS(=O)(=O)CCC(=O)NCCN1CCN(c2cccc(Cl)c2)CC1,4%,10µM*,0%,11%,i,-124%
CCOc1ccc(NC(=O)CCCN2C(=S)NC(C)(C)CC2C)cc1 (stereo unspecified),-1%,i,1%,u,i,2%
CC(=O)n1cc(N(C(=O)CCl)c2ccc(C)cc2)c2ccccc21,0%,u,15µM*,u,18µM*,u
CC(C)(C)Cc1nnc(NC(=O)Cc2cccs2)s1,2%,u,3%,45µM*,i,-6%
O=C1NC2(CCN(C(=O)c3ccc4c(c3)OCO4)CC2)COc2ccccc21,x,x,x,48%,x,x
N#Cc1nc(-c2ccccc2)oc1N1CCN(C(=O)c2cccs2)CC1,x,x,x,-2%,x,x
SMILES,PINK1 expr mod,KB-V1 cytotox,MCF10A rerep,ALOX12 inh,KB-3-1 cytotox,SW480 rerep
CNC(=O)C1(N2CCC[C@H]2C(=O)NCCOC)CCOCC1,x,x,x,10µM*,x,x
Cc1ccc(NC(=O)c2ccc(NCCCN3CCOCC3)c([N+](=O)[O-])c2)cc1Cl,4%,23µM*,u,-30%,8.2µM*,u
FC(F)(F)c1nc2ccccc2n2c(-c3c(Cl)cccc3Cl)nnc12,11%,i,17%,-29%,u,3%
CC(=O)c1c(C)[nH]c(C(=O)OCC(=O)NCc2ccc(Cl)cc2)c1C,9%,i,u,0%,u,-39%
CCOC(=O)c1c(C)[nH]c(C2=NNC(=Nc3cccc(Cl)c3)SC2)c1C,x,x,6.5µM*,x,x,21µM*
CCc1ccc(-c2cn(-c3nc(C)cc(C)n3)c(=N)o2)cc1,4%,u,23µM*,0%,21µM*,0%
COc1ccc(C(=O)N2CCCC(n3cc(-c4nc(-c5ccccc5)no4)nn3)C2)cc1OC (stereo unspecified),x,x,x,14%,x,x
CCOc1cc(/C=C(/C#N)C(=O)Nc2ccc(O)cc2)cc(Br)c1O,7%,u,0.18µM*,1%,1µM*,2.1µM*
CC(=O)Nc1ccc(/C=C(\C#N)C(=O)NC2CCCCC2C)cc1 (stereo unspecified),2%,u,u,1%,i,3%
CCCNC(=O)c1cc(C2CCCCN2C(=O)c2cc(C(C)(C)C)nn2C)on1 (stereo unspecified),0%,16µM*,x,5%,u,x
CC(C)Cn1c(-c2ccco2)n[nH]c1=S,17%[38.3 µM],i,1%,10µM*,i,-15%
O=S(Cc1ccc(Cl)cc1)CC(O)COCc1ccc(Cl)cc1 (stereo unspecified),4%[38.3 µM],16µM*,-10%,u,i,-7%
CN(C)S(=O)(=O)N1CCN(CC(=O)Nc2cc(Cl)ccc2Cl)CC1,-3%[38.3 µM],18µM*,18%,-2%,i,6%
O=C(/C=C/c1ccc(-c2ccc(F)cc2)s1)N1CCS(=O)CC1,x,x,x,10%,x,x
C=CCN1C(=O)C(C)(C)N(C(C)=O)c2ccccc21,1%,i,u,-9%,i,u
COc1ccccc1CNC(=O)C1Cn2cccc2C(=O)N1Cc1cccnc1 (stereo unspecified),x,x,x,40%,x,x
CCCn1c(CN2CCCCCC2)nc2cc(NC(=O)c3ccccc3)ccc21,x,x,x,71%,x,x
CN1CCN(c2nc(-c3ccc(Cl)s3)cs2)CC1,2%,i,-8%,8.9µM*,i,u
CCn1c(SCC(=O)N2CCc3ccccc3C2)nc2c1c(=O)n(C)c(=O)n2C,-3%[38.3 µM],i,3%,0%,i,-15%
CN(Cc1ccc(C(=O)NCC(F)(F)F)cc1)C(=O)Cc1cccc(C(F)(F)F)c1,x,x,x,1%,x,x
COc1ccc(/C=C/C(=O)c2ccc(C(=O)/C=C/c3ccc(OC)c(OC)c3)cc2)cc1OC,15%,i,6.5µM*,0%,u,8.2µM*
CC(C)c1cccc(-c2ccc3c(c2)S(=O)(=O)c2cccc(C(=O)NCc4ccccc4Cl)c2C3=O)c1,19%,i,u,x,6.5µM*,-97%
CN1CCN(c2cc(C(=O)O)c3cc(NC(=O)c4ccc(Cl)cc4)ccc3n2)CC1,x,x,x,-82%,x,x
